Laboratory results: PubChem BioAssay AID504329 (Southern Research Specialized Biocontainment Screening …, 2011)
Hit rate of the full screen: of about 340,000 compounds, about 1,000 (0.29%) were called active. These entries were drawn from the full list. Measured potencies and affinities stand elsewhere. Unmarked numbers belong to inactive results. No stated cut-off is given here; in the data, inconclusive means inhibition above about 27% without an active follow-up result; inactive means below that.

test: NS1A inhibition, H1N1 influenza, cell based functional assay (AID 504329); settings: percent inhibition, at 12.5 µM, hits give high values

Compound	inhibition [%]
CCOC(=O)CN(C(=O)CNC(=O)c1cccs1)C(C(=O)NC1CCCC1)c1ccncc1 (centres undefined)	-5
CCC(C(=O)N/N=C/c1cccnc1)c1ccccc1 (centres undefined)	-5.44
Cc1cc(C(=O)NC2CCCN(Cc3ccccc3F)C2)n[nH]1 (centres undefined)	-3.85
C=CCNC(=S)Nc1ccccc1-c1nnc2n1CCCCC2	9.65
COC(=O)c1cc(C(=O)OCC(=O)NC2CCCCCCC2)cc([N+](=O)[O-])c1	-0.07
Cc1ccc(CNC(=O)COc2ccc(C)nc2[N+](=O)[O-])cc1	-5.51
CCCCC(=O)Nc1c2c(nn1-c1ccc(C)cc1)CS(=O)(=O)C2	-7.59
COC(=O)c1c(C)cc(C)c2c1CC(C)(C)C2=O	5.46
COc1ccc(C(=O)Nc2nc(-c3ccccn3)cs2)cc1S(=O)(=O)N1CCOCC1	-8.69
Cc1ccc(S(=O)(=O)N2CCOCC2)cc1C(=O)Nc1nc(-c2ccccn2)cs1	7.65
Cc1ccc(C(=O)Nc2ccccn2)cc1S(=O)(=O)N1CCOCC1	-1.96
O=C(Nc1nccs1)c1ccc(F)c(S(=O)(=O)N2CCOCC2)c1	-4.84
O=C(Nc1ccccc1)c1ccc(F)c(S(=O)(=O)N2CCOCC2)c1	5.59
Cc1ccc(S(=O)(=O)N2CCOCC2)cc1C(=O)Nc1nc(-c2cccnc2)cs1	-7.87
CCC(NC(=O)COc1cc2c(c3oc(=O)c(C)c(C)c13)CCC(C)(C)O2)C(=O)O (centres undefined)	-8.88
CC(C)CCN1CC(=O)N2Cc3[nH]c4ccccc4c3C[C@H]2C1=O	19.7
Cc1c(CNC2CCCC(C)C2C)c(C(=O)O)c(C)n1Cc1ccccc1 (centres undefined)	-12.9
CC(C)NC(=O)NC(=O)COC(=O)c1cc(S(=O)(=O)N2CCCCC2)ccc1N1CCOCC1	-4.42
Cc1ccc(S(=O)(=O)N2CCCC2C(=O)OCc2ccccc2)cc1 (centres undefined)	1.42
Cc1ccnc(NC(c2ccccc2)c2ccc3cccnc3c2O)c1 (centres undefined)	7.45
Oc1ccccc1C(Nc1nccs1)c1ccc2cccnc2c1O (centres undefined)	21.5
Cc1cc(NC(c2ccc(Cl)cc2)c2ccc3cccnc3c2O)no1 (centres undefined)	-17.5
Cc1ccc2ccc(C(Nc3ccccn3)c3ccccc3)c(O)c2n1 (centres undefined)	32.6

Compound	inhibition [%]
COc1ccc(C(Nc2cc(C)ccn2)c2ccc3ccc(C)nc3c2O)cc1 (centres undefined)	7.32
COc1ccccc1NC(c1cccnc1)c1ccc2cccnc2c1O (centres undefined)	17.3
Oc1c(C(Nc2cccc(C(F)(F)F)c2)c2cccnc2)ccc2cccnc12 (centres undefined)	-1.29
Cc1ccc2ccc(C(Nc3cccc(C(F)(F)F)c3)c3cccnc3)c(O)c2n1 (centres undefined)	11.9
CC(C)CNC(=O)COc1cccc(C(=O)NCc2ccccc2)c1	-16.8
O=C(CN1C(=O)c2cccc3cccc1c23)NCc1cccnc1	-7.77
Cc1cc(S(=O)(=O)Nc2ccc(N3CCOCC3)cc2)ccc1Br	9.89
Cc1ccc(-n2nc3c(=O)n(CCCC(=O)NCc4cccc(F)c4)nc(C)c3c2C)cc1	4.12
Cc1c2cnn(CC(=O)NCCN3CCOCC3)c(=O)c2c(C)n1Cc1ccccc1	7.12
Cc1ccc(Nc2nc(N)nc(CSc3nnnn3-c3ccccc3)n2)cc1	-1.1
COc1cccc(CN(C)C(=O)c2ccc(NS(=O)(=O)c3ccc4[nH]c(=O)[nH]c4c3)cc2)c1OC	-3.23
CC(C(=O)Nc1cccc(S(=O)(=O)N2CCOCC2)c1)N1CCN(C/C=C/c2ccccc2)CC1 (centres undefined)	-4.15
CCOC(=O)Cc1csc(NS(=O)(=O)c2ccc(NC(C)=O)cc2)n1	-2.56
Cc1cc(C)c(S(=O)(=O)/N=C2\C=C(NS(=O)(=O)c3ccccc3)C(=O)c3ccccc32)c(C)c1	0.45
Cc1ccc(S(=O)(=O)/N=C2\C=C(Nc3cccc(C(=O)O)c3)C(=O)c3ccccc32)c(C)c1	25.4
CCc1ccc(S(=O)(=O)/N=C2\C=C(Nc3cccc(C(=O)O)c3)C(=O)c3ccccc32)cc1	24.6
O=C(O)c1ccc(NC2=C/C(=N/S(=O)(=O)c3ccccc3)c3ccccc3C2=O)cc1	15.2
O=C(COC(=O)c1c(F)cccc1F)Nc1ccc(N2CCCCC2)cc1	-4.21
CCOc1ccc(-n2c(SCc3cc(=O)oc4cc(C)c(C(C)C)cc34)nnc2-c2cccnc2)cc1	2.59
COc1ccc(C2CC3(CC(C)(C)NC(SC)=N3)Oc3cc(O)cc(C)c32)cc1 (centres undefined)	2.74
CCCN1CCC(NC(=O)C2CCCCC2C(=O)O)CC1 (centres undefined)	-9.23
CC(c1ccon1)N(C)C(=O)c1ccc(OC2CCN(C(=O)C3CC3)CC2)cc1 (centres undefined)	1.15
CC(=O)c1ccc(N=c2scc(C)n2C(C)C)cc1	2.71

Compound	inhibition [%]
Clc1ccc(/C=N/N2CCCCC2)cc1	10.3
CCN(CC)c1ccc(C=NN2CCCCCC2)cc1	1.15
COc1ccc(CNCC2COc3ccccc3O2)cc1 (centres undefined)	-2.36
O=C(CC1C[C@H](C(=O)N2CCCCC2)[C@@]2(CCc3ccccc3)c3[nH]c4ccccc4c3CCN2C1=O)NCCCn1ccnc1 (some centres undefined)	-10.1
CCN1C(=O)/C(=C2\C=Cc3ccccc3N2CC)OC1=S	20.4
CCN1C(=O)/C(=C2\SC(=S)N(NC(=O)c3ccccc3O)C2=O)c2ccccc21	-6.27
CCN1C(=C2C(=O)c3ccccc3C2=O)C=Cc2ccccc21	-0.12
CCN1/C(=C2\OC(=S)N(C)C2=O)C=Cc2ccccc21	4.12
CCN1/C(=C2/SC(=S)N(C)C2=O)C=Cc2cc(C)ccc21	9.87
COCCN1C(=O)/C(=C2/C(=O)N(CC(=O)Nc3ccccc3Cl)c3ccccc32)SC1=S	1.06
CN1C(=O)/C(=C2/C=Cc3ccccc3N2CCCS(=O)(=O)O)SC1=S	8.55
CCCN1/C(=C2/SC(=S)N(CC)C2=O)C=Cc2ccccc21	-4.1
CC(SCc1ccccc1)C(=O)Nc1ccccc1F (centres undefined)	4.17
N#Cc1c(Sc2ncc(C(F)(F)F)cc2Cl)nsc1C/C=N\OCc1ccccc1Br	-7.95
Cn1nc(C(C)(C)C)cc1C(=O)NNC(=O)c1ccc(C(F)(F)F)cc1	-21.4
O=C(NNc1cccc(Cl)n1)c1ccccc1CC[N+](=O)[O-]	-1.98
CCn1nc(NS(=O)(=O)c2ccc([N+](=O)[O-])cc2)c2cc3ccccc3nc21	4.22
CCC(C)(C)C1CCC2(CC1)NC(=O)N(CC(=O)N(C)Cc1ccc3c(c1)OCCO3)C2=O (centres undefined)	-14.3
CCN1C(=O)/C(=c2\o/c(=C3\C=Cc4ccccc4N3CC)c(=O)n2CC)SC1=S	19.6
CCN1/C(=C2\C(=O)N(C)C(=S)N2C)C=Cc2ccccc21	6.98
O=C(NCCO)Nc1ccc(Cl)cc1	0.44
Cc1ccc(S(=O)(=O)CCC(=O)Nc2nccs2)cc1	6.51
O=C(Cc1c[nH]c2ccccc12)NNCc1ccc(N(CCCl)CCCl)cc1	14.4

Compound	inhibition [%]
Oc1[nH]c2ccccc2c1N=Nc1ccc(F)cc1	-3.37
O=C(O)c1ccc(N=Nc2c(O)[nH]c3ccccc23)cc1	-7.55
O=C(Cc1ccc(Cl)c(Cl)c1)N1CCOCC1	-9.69
Cc1ccc(C(=O)N/N=C\c2ccccc2[N+](=O)[O-])cn1	4.04
O=C(N/N=C\c1cc2c(cc1[N+](=O)[O-])OCO2)c1cccs1	-1.36
O=C(N/N=C/c1ccccc1[N+](=O)[O-])c1cccs1	-0.41
Cc1cc([N+](=O)[O-])cc(/C=N\NC(=O)C2COc3ccccc3O2)c1O (centres undefined)	19.3
Cc1cc(C(=O)N/N=C/c2cc(Cl)cc([N+](=O)[O-])c2O)n[nH]1	-7.04
O=C(N/N=C/c1cccc([N+](=O)[O-])c1O)C(O)(c1ccccc1)c1ccccc1	-8.83
CCNC(=S)N(Cc1ccc2c(c1)OCO2)C1CC(=O)N(c2ccc(OC)cc2)C1=O (centres undefined)	-4.24
O=C(NCCN1CCOCC1)C(=O)NCc1ccco1	-2.57
CC1CCC(NC(=O)CSc2nncs2)CC1 (centres undefined)	1.05
Cc1cc2nc(-c3ccc(SCC(=O)Nc4ccc(S(=O)(=O)NC5CC5)cc4)nc3)[nH]c2cc1C	-2.72
C=CCOc1ccccc1/C=C/C(=O)O	1.54
CC(=O)c1ccc(N(C)C)c2c(N(C)C)cccc12	-6.19
CN(C)c1cccc2c(/C=N/O)ccc(N(C)C)c12	5.22
Cc1ccc(-n2nc(C)c3c2OC(N)=C(C#N)C3c2ccco2)cc1 (centres undefined)	15.8
Cc1ccc(-n2nc(C)c3c2OC(N)=C(C#N)C3c2ccncc2)cc1 (centres undefined)	-2
Cc1nn(-c2ccccc2)c2c1C(c1ccccc1)C(C#N)=C(N)O2 (centres undefined)	-4.13
Cc1nn(-c2ccccc2)c2c1C(c1cccs1)C(C#N)=C(N)O2 (centres undefined)	11.8
